# Bioassay records as filed in PubChem.
# Only some compounds are listed: those with a hit (about 6.8% of all), similar ones and a draw of the others.
# Pf Dd2 inh: blocks growth of Plasmodium falciparum Dd2 parasites | activity change, % at 10 µM | 94,000 tested, 2.3% active | P. falciparum Dd2 growth, SYBR Green, 72 h; stronger effect = lower value; in the data active means activity change below about -80%
# T cruzi growth-1: blocks T. cruzi growth in NIH3T3 culture. 77,000 tested, 5.9% active. T. cruzi beta-gal in NIH3T3, GalScreen luminescence, 90 h. AID 624255. inhibition, % at 8.34 µM;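 active means mean inhibition above about 93%, with at least 55% of replicates each passing it, limit read from the data, passing the limit was not always enough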
# C diff HTS: C. difficile growth inhibition. growth activity, negative = inhibition, % at 16 µg/mL (by protocol). 86,000 tested, 0.25% active. AID 1259249. Clostridium difficile clinical isolate growth, OD600, 24 h; stronger effect = lower value;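 active means mean growth activity at or below -80% and every replicate also at or below -80%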
# T cruzi growth-2: inhibitors of T. cruzi proliferation | inhibition, % at 8.35 µM | 5,600 tested, 72% active | shares compounds with T cruzi growth-1 | AID 651739 | T. cruzi beta-gal in NIH3T3, GalScreen luminescence, 90 h;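 active means mean replicate inhibition above about 95% and at least 55% of replicates individually reaching it, limit read from the data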
# T cruzi growth-3: inhibitors of T. cruzi proliferation; 5,600 tested, 21% active; T. cruzi beta-gal in NIH3T3, GalScreen luminescence, 90 h; shares compounds with T cruzi growth-1; AID 651740; inhibition, % at 2.09 µM;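 active means mean inhibition above about 95%, with at least 55% of replicates also reaching it, limit read from the data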
# NIH3T3 tox: kills mouse NIH/3T3 fibroblasts; cytotoxicity (signal decrease), % at 8.35 µM; shares compounds with T cruzi growth-1; AID 651742; NIH/3T3 viability, CellTiter-Glo ATP luminescence, 90 h; 5,600 tested, 14% active;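 active means mean signal decrease across replicates above about 35% based on untreated-well scatter, with enough replicates individually passing, limit read from the data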
# NIH3T3 tox 2: NIH/3T3 (mouse) viability loss. NIH/3T3 viability, CellTiter-Glo ATP luminescence, 90 h. inhibition, % at 24.9 µM. 5,600 tested, 56% active. shares compounds with T cruzi growth-1;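 active means mean loss of cell viability signal at or above a set limit, and enough replicates individually reaching it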
# Hits are given with their value; n = inactive; u = inconclusive; x = no result shown; ! = not confirmed by another sample.
SMILES,Pf Dd2 inh,T cruzi growth-1,C diff HTS,T cruzi growth-2,T cruzi growth-3,NIH3T3 tox,NIH3T3 tox 2
C[C@H](CO)N1C[C@H](C)[C@@H](CN(C)S(=O)(=O)c2ccc(F)cc2)Oc2cc(C#Cc3ccncc3)ccc2S1(=O)=O,n,n,n,x,x,x,x
COc1cccc(S(=O)(=O)N(C)C[C@@H]2Oc3ncc(C#CCC(C)C)cc3C(=O)N([C@@H](C)CO)C[C@H]2C)c1,n,111,n,107,n,n,77
COc1ccc(S(=O)(=O)N(C)C[C@H]2OCCCC[C@H](C)Oc3ccc(NC(=O)NC4CCCCC4)cc3C(=O)N([C@H](C)CO)C[C@@H]2C)cc1,n,104.4,n,112.1,n,n,n
CCCN(C)C[C@@H]1OCCCC[C@@H](C)Oc2ccc(NC(=O)Nc3ccc(F)cc3)cc2C(=O)N([C@H](C)CO)C[C@@H]1C,n,n,n,x,x,x,x
COc1ccc(C#Cc2ccc3c(c2)[C@@H]2[C@@H](CCN2C(=O)C2CCCC2)[C@@H](CO)N3)cc1,u,x,n,x,x,x,x
Cc1noc(C)c1S(=O)(=O)Nc1ccc2c(c1)C(=O)N([C@@H](C)CO)C[C@H](C)[C@@H](CN(C)C(=O)Nc1ccc(F)cc1)OCCCC[C@H](C)O2,n,n,n,x,x,x,x
C[C@@H]1CCCCO[C@H](CN(C)CC2CCCCC2)[C@@H](C)CN([C@H](C)CO)C(=O)c2cc(NC(=O)c3ccncc3)ccc2O1,n,n,x,x,x,x,x
O=C([C@@H]1[C@@H](CO)[C@@H]2Cn3c(ccc(-c4cccc(F)c4)c3=O)[C@@H]2N1Cc1cocn1)N1CCCCC1,n,n,n,x,x,x,x
C[C@@H]1CN([C@@H](C)CO)C(=O)c2cccc(NC(=O)Nc3ccc(C(F)(F)F)cc3)c2O[C@H]1CN(C)Cc1ccc(C(F)(F)F)cc1,n,n,n,x,x,x,x
C/C=C/c1cnc2c(c1)C(=O)N([C@@H](C)CO)C[C@@H](C)[C@@H](CN(C)S(=O)(=O)c1ccc(F)cc1)O2,n,n,n,x,x,x,x
COc1cccc(CNC(=O)[C@H]2[C@H](CO)[C@H]3Cn4c(ccc(-c5cncnc5)c4=O)[C@H]3N2C)c1,n,n,n,x,x,x,x
O=C(Nc1ccccc1F)N1CCCCN2[C@H](CO)[C@H](c3ccc(C#Cc4ccccc4)cc3)[C@H]2C1,n,n,n,x,x,x,x
C[C@@H]1CN([C@@H](C)CO)C(=O)c2cccc(NC(=O)Nc3ccc(C(F)(F)F)cc3)c2O[C@H]1CN(C)Cc1ccc(Cl)c(Cl)c1,n,130,n,102,116,39,89
COc1cccc(NC(=O)N(C)C[C@@H]2Oc3ncc(C#Cc4ccncc4)cc3C(=O)N([C@H](C)CO)C[C@@H]2C)c1,n,x,n,x,x,x,x
COCC(=O)N1[C@H](C#N)[C@@H](c2ccc(C3=CCCCC3)cc2)[C@@H]1CO,n,n,n,x,x,x,x
C[C@H](CO)N1C[C@H](C)[C@H](CN(C)Cc2ccncc2)Oc2cc(-c3ccccc3)ccc2S1(=O)=O,n,95.3,x,104.8,99.3,n,39.8
CCCNC(=O)[C@@H]1[C@@H](CO)[C@@H]2Cn3c(ccc(-c4ccccc4)c3=O)[C@@H]2N1C(=O)C1CCC1,n,102,n,n,n,n,n
COc1ccccc1C#Cc1ccc([C@H]2[C@@H](CO)N3CCCCN(C(=O)C4CC4)C[C@H]23)cc1,n,108,n,105,103,n,105
C[C@H]1CCCCO[C@@H](CN(C)C(=O)NC2CCCCC2)[C@@H](C)CN([C@@H](C)CO)C(=O)c2cc(NC(=O)Nc3ccccc3)ccc2O1,n,110.1,n,110.6,n,n,n
Cc1ccc(S(=O)(=O)N(C)C[C@@H]2OCCCC[C@@H](C)Oc3ccc(NS(=O)(=O)c4cccs4)cc3C(=O)N([C@H](C)CO)C[C@H]2C)cc1,n,n,x,x,x,x,x
COC(=O)C[C@@H]1CC[C@@H]2[C@H](COC[C@@H](O)CN2C(=O)Nc2cccc(F)c2)O1,n,n,n,x,x,x,x
O=C(C[C@@H]1CC[C@@H]2[C@H](COC[C@@H](O)CN2C(=O)Nc2ccc(Cl)cc2)O1)N1CCCCC1,n,n,n,x,x,x,x
COc1ccc(S(=O)(=O)N(C)C[C@H]2Oc3c(NC(=O)Nc4cccc5ccccc45)cccc3C(=O)N([C@@H](C)CO)C[C@@H]2C)cc1,n,100,n,112,n,n,n
C[C@H](O)C#Cc1ccc([C@@H]2[C@H](CO)N3CCCCN(S(=O)(=O)c4ccccc4)C[C@@H]23)cc1,n,113.8,n,n,n,n,n
CO[C@H]1CN(C)C(=O)c2ccc(NC(C)=O)cc2OC[C@@H](C)N(Cc2cccnc2)C[C@H]1C,x,n,x,x,x,x,x
SMILES,Pf Dd2 inh,T cruzi growth-1,C diff HTS,T cruzi growth-2,T cruzi growth-3,NIH3T3 tox,NIH3T3 tox 2
CN1c2ccc(C#Cc3ccccc3F)cc2[C@H]2[C@H](CCN2C(=O)c2cnccn2)[C@H]1CO,n,n,n,x,x,x,x
C[C@H]1CCCCO[C@H](CN(C)C(=O)NC2CCCCC2)[C@@H](C)CN([C@@H](C)CO)C(=O)c2cc(NC(=O)Nc3ccccc3)ccc2O1,n,n,n,x,x,x,x
CCC(=O)N1CC2(C1)CN(Cc1ccc(OC)cc1)[C@H](CO)c1[nH]c3cc(OC)ccc3c12,n,x,n,x,x,x,x
COc1cccc(S(=O)(=O)N(C)C[C@H]2Oc3cc(C4=CCCCC4)ccc3S(=O)(=O)N([C@@H](C)CO)C[C@@H]2C)c1,n,x,n,x,x,x,x
C[C@@H]1CN([C@H](C)CO)C(=O)c2cccc(NS(=O)(=O)c3cn(C)cn3)c2O[C@H]1CN(C)Cc1ccc(-c2ccccc2)cc1,n,n,n,x,x,x,x
O=C(C[C@@H]1C=C[C@H](NS(=O)(=O)c2ccccc2)[C@H](CO)O1)NCc1ccccc1F,n,n,n,x,x,x,x
COc1cccc(S(=O)(=O)N(C)C[C@@H]2Oc3ncc(C#CCN(C)C)cc3C(=O)N([C@H](C)CO)C[C@H]2C)c1,n,96!,n,u,n,n,n
Cc1cccc(S(=O)(=O)N2CCCCN3[C@@H](CO)[C@H](c4ccc(C#C[C@@H](C)O)cc4)[C@@H]3C2)c1,n,n,n,x,x,x,x
CN(C)C(=O)c1cccc(-c2ccc([C@H]3[C@@H](CO)N(C(=O)C4CCC4)[C@H]3C#N)cc2)c1,n,103.6,n,n,n,n,n
C[C@H]1CN([C@@H](C)CO)S(=O)(=O)c2ccc(-c3ccc(F)cc3)cc2O[C@H]1CN(C)C(=O)C1CCCCC1,n,112,n,96,n,n,101
COc1ccc2c3c([nH]c2c1)[C@@H](CO)N(C(=O)Nc1ccc(F)cc1)CC31CN(Cc2cc(-c3ccccc3)on2)C1,n,x,n,x,x,x,x
C[C@H]1CN([C@@H](C)CO)C(=O)c2cc(C#CC3(O)CCCC3)cnc2O[C@@H]1CN(C)C(=O)C1CC1,n,n,x,x,x,x,x
O=C(C[C@@H]1CC[C@@H]2[C@H](COC[C@@H](O)CN2C(=O)Nc2ccc(Cl)c(Cl)c2)O1)NCc1ccc(F)cc1,n,n,n,x,x,x,x
O=C(c1ccc(F)cc1)N1CC(=O)N2[C@H](C1)[C@H](c1ccc(C#CC3CC3)cc1)[C@@H]2CO,n,x,n,x,x,x,x
N#C[C@@H]1[C@@H](c2ccc(C#Cc3ccccc3F)cc2)[C@H](CO)N1C(=O)C1CCCCC1,n,n,n,x,x,x,x
